Our source for the Potency values is PubChem BioAssay (NCATS).

The subject of assay [1] is Zika virus NS2B-NS3 protease (unlinked complex). Nature of the assay: Primary screen GU Rhodamine qHTS for Zika virus inhibitors: Unlinked NS2B-NS3 protease assay (AID 1347159). Further: nearly all actives have a fitted effect of over 60% in size. Further: potency means the concentration at half of the fitted maximal effect. The conditions noted are these: Recombinant ZIKV NS2B-NS3 protease, Rhodamine110 substrate fluorescence; series mostly up to 107 µM. An outline of the steps:
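Noncovalent NS2B hydrophilic domain/NS3 protease complex (25 nM final) in 10 mM Tris-HCl pH 8.0, 0.01% Tween 20, preincubated 15 min with compounds (up to 114 microM), then 1.5 microM Rhodamine110 substrate. Fluorescence change over 15 min fitted to 4-parameter Hill.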

Assay [2] concerns Zika virus NS2B-NS3 protease (linked construct). Put plainly: Primary screen NINDS Rhodamine qHTS for Zika virus inhibitors (AID 1347160). Further: nearly all actives have a fitted effect of over 55% in size. The conditions noted are these: purified NS2B-NS3 protease, Rhodamine110 substrate fluorescence; series mostly up to 57.1 µM. Put shortly:
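Purified NS2B-NS3 protease with the NS2B hydrophilic domain joined by a flexible linker (25 nM) in 10 mM Tris-HCl pH 8.0, 0.01% Tween 20, preincubated 15 min at RT with compound; Rhodamine110 peptide substrate 1.5 µM; fluorescence change over 15 min; 4-parameter Hill fit.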

Inconclusive results are not listed. Entries that show only a call come without a potency. Active and inactive are the calls of the source. The call rests on the fitted dose curve; in most records, active means well fitted inhibition curve with a large enough effect; inconclusive means small, poorly fitted or top-dose-only effect; inactive means no such curve, though single readings can be large or run the other way. *1 amine or outer side, *2 acyl side, *3 side chain or, on linkers, in order; H or OH if unused. Where a SMILES comes first, the peptide text is derived from it. [ ]: non-standard residue; d: D form. X4 = CC(C)=CCc1cc(C(O)C(N[*:1])C(=O)[*:2])ccc1O

On to `CC1=C(C(=O)O[C@@H]2O[C@H](COC3OCC(O)C(O)C3O)[C@@H](O)[C@H](O)[C@H]2O)C(C)(C)CCC1` (stereo partly drawn), for which, in assay [1], the Potency result was “inactive”.

As for `CC(C)c1cc2c(c(O)c1O)[C@@]13CCCC(C)(C)[C@@H]1[C@H](OC3=O)C2=O`, the Potency in assay [1] was 8.91 µM (active).

On to `CC(=O)O[C@@H]1[C@@H](CO)O[C@@](CO)(O[C@H]2O[C@H](COC(=O)/C=C/c3ccccc3)[C@@H](O)[C@H](O)[C@H]2O)[C@H]1O`, for which, in assay [1], the Potency result was “inactive”.

In the case of `Cc1ccccc1C#Cc1ccc(CCC(=O)O)cc1`, the Potency in assay [1] is 14.1 µM (active).

For the compound `O=C(Nc1ccc(-c2ccncc2)cc1)N[C@H](CO)c1ccccc1`, in assay [1], the Potency entry is “inactive”.

In the case of `Cc1cc(Nc2nc(NC(C)c3ncc(F)cn3)ncc2Cl)n[nH]1` (stereo not drawn), in assay [1], the Potency entry was “inactive”.

`CC1(C)[C@@H](O)CC[C@]2(C)[C@H]3CC=C4[C@@H]5C[C@](C)(C(=O)O)CC[C@]5(C)CC[C@@]4(C)[C@]3(C)CC[C@@H]12`: the Potency in assay [1] is 7.08 µM (active).

Consider `CC(=O)OCC1(O)CCC2C(COC3OC(CO)C(O)C(O)C3OC(=O)/C=C/c3ccc(O)cc3)=COC(OC(=O)CC(C)C)C21` (stereo not drawn), for which, in assay [1], the Potency entry was “inactive”.

`CC1(C)CC[C@]2(C(=O)O[C@@H]3O[C@H](CO)[C@@H](O)[C@H](O)[C@H]3O)CC[C@]3(C)C(=CCC4[C@@]5(C)C[C@@H](O)[C@H](O)[C@@](C)(CO)C5CC[C@]43C)C2[C@@H]1O` (stereo partly drawn): the Potency in assay [1] is 10 µM (active).

Regarding `CCOc1cc(N2CCC(O)CC2)ccc1Nc1ncc2c(n1)N(C1CCCC1)CCC(=O)N2C`, the Potency entry in assay [1] was “inactive”.

For `CC1(C)CC[C@]2(C(=O)O[C@@H]3O[C@H](CO)[C@@H](O)[C@H](O)[C@H]3O)CC[C@]3(C)C(=CCC4[C@@]5(C)C[C@@H](O)[C@H](O)C(C)(C)C5CC[C@]43C)C2[C@@H]1O` (stereo partly drawn), the Potency entry in assay [1] was “inactive”.

In the case of `COC1/C=C/C(C)(O)C(SCC(N)C(=O)O)CC(=O)OC(C)C(C)CC/C=C/1C` (stereo not drawn), the Potency result in assay [1] and in assay [2] was “inactive” throughout.

As for `OC[C@@]1(O)CO[C@@H](OC[C@H]2O[C@@H](Oc3c[nH]c4ccccc34)[C@H](O)[C@@H](O)[C@@H]2O)[C@@H]1O`, the Potency entry in assay [1] and in assay [2] was “inactive” throughout.

On to `CC(O)CCC1C(CO[C@@H]2O[C@H](CO)[C@@H](O)[C@H](O)[C@H]2O)CC(O)CC1(C)C` (stereo partly drawn), for which the Potency result in assay [1] and in assay [2] was “inactive” throughout.

`C#CCN(Cc1cc2c(=O)n(C)c(CN3CCN(C)CC3)nc2cc1Cl)c1ccc(C(=O)NCc2cccnc2)cc1`: the Potency result in assay [1] and in assay [2] was “inactive” in each case.

Turning to `CNCc1ccc(-c2cc(-c3nc(-c4ccc(S(=O)(=O)C(C)C)cc4)cnc3N)on2)cc1`, the Potency result in assay [1] and in assay [2] was “inactive” each time.

Take `O=C(CO)[C@@H](O)[C@H](O[C@@H]1O[C@H](CO)[C@H](O)[C@H](O)[C@H]1O)[C@H](O)CO`: the Potency entry in assay [1] and in assay [2] was “inactive” each time.

For the compound `CC1(C(=O)O)CCCC2(C)C3CCC4CC3(CCC12)CC4=O` (stereo not drawn), the Potency result in assay [1] and in assay [2] was “inactive” throughout.

As to `CNC(=O)c1ccccc1Nc1nc(Nc2ccc3c(c2OC)CCCC(N2CCN(CCO)CC2)C3)ncc1Cl` (stereo not drawn), the Potency result in assay [1] and in assay [2] was “inactive” each time.

In the case of `CCC(=O)O[C@H]1C(C)(C)[C@H]([C@@H](O)C(=O)OC)[C@]2(C)C(=O)[C@@]1(O)[C@H]1O[C@]13C1CC(=O)O[C@@H](c4ccoc4)[C@]1(C)CCC32` (stereo partly drawn), the Potency entry in assay [1] and in assay [2] was “inactive” throughout.

Take `NC(=O)[C@H](O[C@@H]1O[C@H](CO)[C@@H](O)[C@H](O)[C@H]1O)c1ccccc1`: the Potency entry in assay [1] and in assay [2] was “inactive” throughout.

On to `C[C@@H]1C(=O)OC[C@H]2C(C(=O)O)=C[C@@H]3CC(C)(C)C[C@]312`, for which the Potency result in assay [1] and in assay [2] was “inactive” in each case.

Take `Cc1ccc(Cc2c(C)nc3nc(SCC(=O)NCCN4CCNCC4)nn3c2C)cc1`: the Potency entry in assay [1] and in assay [2] was “inactive” throughout.

In the case of `CC1(c2nc3c(C(N)=O)cccc3[nH]2)CCCN1` (stereo not drawn), the Potency result in assay [1] and in assay [2] was “inactive” each time.

Turning to `C[C@H]1Oc2cc(cnc2N)-c2c(nn(C)c2C#N)CN(C)C(=O)c2ccc(F)cc21`, the Potency result in assay [1] and in assay [2] was “inactive” in each case.

For `C[C@@H]1O[C@@H](O[C@@H]2[C@@H](O)[C@H](O[C@H]3CC[C@@]4(C)C(CC[C@]5(C)C4CC=C4[C@@H]6CC(C)(C)CC[C@]6(C(=O)O[C@@H]6O[C@H](CO)[C@@H](O)[C@H](O)[C@H]6O)CC[C@]45C)C3(C)C)O[C@H](C(=O)O)[C@H]2O)[C@H](O)[C@H](O)[C@H]1O` (stereo partly drawn), the Potency result in assay [1] and in assay [2] was “inactive” in each case.

Take `CN1CCN(Cc2ccc(-c3cnc4[nH]cc(-c5ccc6[nH]ccc6c5)c4c3)cc2)CC1`: the Potency result in assay [1] and in assay [2] was “inactive” throughout.

With `CC[C@H]1OC(=O)[C@H](C)[C@@H](O[C@H]2C[C@@](C)(OC)[C@@H](O)[C@H](C)O2)[C@H](C)[C@@H](O[C@@H]2O[C@H](C)C[C@H](N(C)C)[C@H]2O)[C@](C)(O)C[C@@H](C)C(=O)[C@H](C)[C@H]2OC(=O)O[C@@]21C`, the Potency result in assay [1] and in assay [2] was “inactive” in each case.

Regarding `CC(C)c1nnc(-c2ccc(-c3ccccc3)nc2)n1-c1cccc2nonc12`, the Potency result in assay [1] and in assay [2] was “inactive” throughout.

`CNC(=O)c1ccccc1Nc1nc(Nc2ccc3c(c2OC)CCC[C@@H](N2CCN(CCO)CC2)C3)ncc1Cl`: the Potency entry in assay [1] and in assay [2] was “inactive” in each case.

As to `NC(=O)C(CCC(F)(F)F)N(Cc1ccc(-c2ncon2)cc1F)S(=O)(=O)c1ccc(Cl)cc1` (stereo not drawn), the Potency result in assay [1] and in assay [2] was “inactive” each time.

Turning to `Cc1cccc(-c2[nH]c(Cc3cccc(C(N)=O)c3)nc2-c2ccc3nccnc3c2)n1`, the Potency result in assay [1] and in assay [2] was “inactive” in each case.

In the case of `C[C@@]1(O)[C@H](O)[C@@H](CO)O[C@H]1n1ccc(N)nc1=O`, the Potency result in assay [1] and in assay [2] was “inactive” each time.

With `O=C(/C=C/c1ccccc1)OC[C@]12O[C@H]1[C@@H](O)[C@@H]1C=CO[C@@H](O[C@@H]3O[C@H](CO)[C@@H](O)[C@H](O)[C@H]3O)[C@@H]12`, the Potency entry in assay [1] and in assay [2] was “inactive” in each case.

In the case of `COc1ccc(CCO[C@@H]2O[C@H](CO[C@@H]3OC[C@H](O)[C@H](O)[C@H]3O)[C@@H](O)[C@H](O)[C@H]2O)cc1`, the Potency result in assay [1] and in assay [2] was “inactive” in each case.

For `CC(=O)O[C@H]1C[C@@]2(C)[C@@H](CC[C@H]3[C@@]4(C)C=CC(=O)[C@@H](C)[C@@H]4[C@H](O)C(=O)[C@@]32C)/C1=C(/CCC=C(C)C)C(=O)O`, the Potency result in assay [1] and in assay [2] was “inactive” in each case.

Regarding `CNC(=O)c1cccc(-c2ccc3c(N4CCOC[C@@H]4C)nc(N4CCOC[C@@H]4C)nc3n2)c1`, the Potency entry in assay [1] and in assay [2] was “inactive” each time.

For `CO[C@H]1/C=C\O[C@@]2(C)Oc3c(C)c(O)c4c(O)c(c5c(nc6cc(C)ccn65)c4c3C2=O)NC(=O)/C(C)=C\C=C/[C@H](C)[C@H](O)[C@@H](C)[C@@H](O)[C@@H](C)[C@H](OC(C)=O)[C@@H]1C`, the Potency result in assay [1] and in assay [2] was “inactive” throughout.

For the compound `Cn1nnc(-c2ccc(-c3ccc(N4C[C@H](CO)OC4=O)cc3F)cn2)n1`, the Potency result in assay [1] and in assay [2] was “inactive” in each case.

As for `COc1ccc([C@@]2(O)c3c(ccc(CC=C(C)C)c3O)NC(=O)[C@@H]2OC)cc1`, the Potency result in assay [1] and in assay [2] was “inactive” in each case.

For the compound `C=C1C(O)C[C@@H]2C(C(=O)O)=CO[C@@H](O[C@@H]3O[C@H](CO)[C@@H](O)[C@H](O)[C@H]3OC(=O)c3ccc(O)cc3)[C@H]12` (stereo partly drawn), the Potency entry in assay [1] and in assay [2] was “inactive” each time.

With `O=C(O[C@H]1[C@@H]2C=CO[C@@H](O[C@@H]3O[C@H](CO)[C@@H](O)[C@H](O)[C@H]3O)[C@@H]2[C@@]2(CO)O[C@@H]12)c1ccccc1`, the Potency entry in assay [1] and in assay [2] was “inactive” in each case.

Turning to `COC(=O)c1c(C)cc(OC(=O)c2c(C)cc(OC)cc2OC)cc1O[C@@H]1O[C@H](CO)[C@@H](O)[C@H](O)[C@H]1O`, the Potency result in assay [1] and in assay [2] was “inactive” in each case.

In the case of `COc1cc2c(cc1OC)CC(=O)N(CCCNC[C@H]1Cc3cc(OC)c(OC)cc31)CC2`, the Potency result in assay [1] and in assay [2] was “inactive” each time.

Take `COC(=O)C1=CO[C@@H](O[C@@H]2O[C@H](CO)[C@@H](O)[C@H](O)[C@H]2O)[C@H]2[C@@H]1C=C[C@@]21C=C([C@H](C)O)C(=O)O1`: the Potency result in assay [1] and in assay [2] was “inactive” each time.

As for `CC1OC(OCC2OC(OC3CCC4(C)C(CCC5(C)C4CC=C4C6CC(C)(C)CCC6(C(=O)OC6OC(CO)C(O)C(O)C6O)CCC45C)C3(C)CO)C(O)C(O)C2O)C(O)C(O)C1O` (stereo not drawn), the Potency result in assay [1] and in assay [2] was “inactive” in each case.

As for `CCCC(=O)C1CCN(c2ncnc3c2CN(C(=O)c2ccc(-c4ccccc4)cc2)CC3)CC1`, the Potency entry in assay [1] and in assay [2] was “inactive” in each case.

In the case of `COc1ccc(C2COc3cc(O)ccc3C2)c(O)c1` (stereo not drawn), the Potency result in assay [1] and in assay [2] was “inactive” in each case.

With `CC(C(O)/C=C/C(C)(C)O)C1CCC2(C)C3C(=O)C=C4C(CCC(O)C4(C)C)C3(C)CCC12C` (stereo not drawn), the Potency result in assay [1] and in assay [2] was “inactive” each time.

Regarding `C[C@H](O)[C@H](O)/C=C/c1cccc(O)c1CO`, the Potency result in assay [1] and in assay [2] was “inactive” in each case.

On to `C[C@@H]1C(=O)O[C@H]2C[C@]34[C@H]5C[C@@H](C(C)(C)C)[C@]36[C@@H](OC(=O)[C@H]6O)O[C@]4(C(=O)O5)[C@]21O`, for which the Potency result in assay [1] and in assay [2] was “inactive” in each case.

Regarding `CC(C)=CCc1cc(C(O)C2NC(=O)CNC(=O)C(Cc3c[nH]c4ccccc34)NC(=O)C3CCCN3C(=O)CNC(=O)C(C(C)C)NC(=O)CNC2=O)ccc1O` (stereo not drawn) (cyclo(G[X4]GVGPW); configuration not given here), the Potency entry in assay [1] and in assay [2] was “inactive” each time.
